# Screening results from PubChem.
# TDP1 cell CPT: growth inhibition of DT40 Tdp1-/-;hTDP1 cells with camptothecin (screen for TDP1 inhibitors); chicken DT40 Tdp1-/-;hTDP1 cells + 20 nM CPT, ATP luminescence, 48 h; Potency, µM (highest dose often 46.2 µM), inactives show top-dose activity change, negative = growth inhibition, actives largely listed as inhibitors; hit rate 12% among 420,000; further: potency means the concentration at half of the fitted maximal effect; nearly all actives have a fitted effect of over 55% in size
#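 Chicken DT40 Tdp1-/- cells complemented with human TDP1, 400 cells/well, exposed to compounds plus 20 nM camptothecin for at least 48 h at 37 C; viability read as ATP content by CellTiter-Glo luminescence.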
# HT1080 IDH1KD tx: toxicity to HT-1080 IDH1 knockdown cells (counter line); HT-1080 IDH1 knockdown viability, ATP luminescence, 48 h; Potency, µM (highest dose often 46.1 µM), for the others: at the top dose activity, negative = toxicity, most hits filed as cytotoxic; hit rate 2% among 360,000; AID 686971;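 further: potency means the concentration at half of the fitted maximal effect; 0% = DMSO wells and -100% = cell-free medium wells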
#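 HT-1080-IDH1KD cells (IDH1 knocked down), 750/well in RPMI with 5% FBS, treated with compound 48 h at 37 degrees C. Viability by CellTiter-Glo luminescence, normalised to DMSO and no-cell wells; concentration-response curves classed.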
# DT40 TDP1 no CPT: qHTS for Inhibitors of human tyrosyl-DNA phosphodiesterase 1 (TDP1): qHTS in cells in absence of CPT. hit rate 15% among 420,000. Potency, µM (highest dose often 46.2 µM), without a hit: at the highest dose activity change, negative = growth inhibition, usual class: inhibitors. DT40 Tdp1-/- hTDP1 cells, no CPT, ATP luminescence, 48 h; further: potency means the concentration at half of the fitted maximal effect; nearly all actives have a fitted effect of over 55% in size
#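 Growth kinetics read by CellTiter-Glo luminescence after ≥48 hr at 37 °C. Cells: DT40 Tdp1-/- stably carrying human TDP1, 400 per well, compound exposure in the absence of CPT (DMSO vehicle).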
# HT1080-NT tox: kills 2HG-producing HT-1080-NT fibrosarcoma cells | HT-1080-NT fibrosarcoma viability, CellTiter-Glo ATP luminescence, 48 h | hit rate 1.6% among 360,000 | Potency, µM (series often up to 46.1 µM), without a hit: at the highest dose activity, negative = less viability, most hits filed as cytotoxic;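 further: NT is the 2HG producing partner of a matched IDH1 knockdown line; potency means the concentration at half of the fitted maximal effect; 0% = DMSO-treated cells and -100% = media-only wells without cells; nearly all actives have a fitted effect of over 55% in size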
#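 Fibrosarcoma NT cells, 750 per well in 5% FBS RPMI, were exposed to compound for 48 hours. Viability: CellTiter-Glo luminescence.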
# 12-LOX inh: ALOX12 (human) lipoxygenase inhibition | P18054 | purified 12hLO, xylenol orange hydroperoxide absorbance | Potency, µM (highest dose often 108 µM), without a hit: top-dose activity change, negative = inhibition, usual class: inhibitors | hit rate 1.1% among 580,000; further: potency means the concentration at half of the fitted maximal effect
# Target sequence (P18054 whole entry, looked up): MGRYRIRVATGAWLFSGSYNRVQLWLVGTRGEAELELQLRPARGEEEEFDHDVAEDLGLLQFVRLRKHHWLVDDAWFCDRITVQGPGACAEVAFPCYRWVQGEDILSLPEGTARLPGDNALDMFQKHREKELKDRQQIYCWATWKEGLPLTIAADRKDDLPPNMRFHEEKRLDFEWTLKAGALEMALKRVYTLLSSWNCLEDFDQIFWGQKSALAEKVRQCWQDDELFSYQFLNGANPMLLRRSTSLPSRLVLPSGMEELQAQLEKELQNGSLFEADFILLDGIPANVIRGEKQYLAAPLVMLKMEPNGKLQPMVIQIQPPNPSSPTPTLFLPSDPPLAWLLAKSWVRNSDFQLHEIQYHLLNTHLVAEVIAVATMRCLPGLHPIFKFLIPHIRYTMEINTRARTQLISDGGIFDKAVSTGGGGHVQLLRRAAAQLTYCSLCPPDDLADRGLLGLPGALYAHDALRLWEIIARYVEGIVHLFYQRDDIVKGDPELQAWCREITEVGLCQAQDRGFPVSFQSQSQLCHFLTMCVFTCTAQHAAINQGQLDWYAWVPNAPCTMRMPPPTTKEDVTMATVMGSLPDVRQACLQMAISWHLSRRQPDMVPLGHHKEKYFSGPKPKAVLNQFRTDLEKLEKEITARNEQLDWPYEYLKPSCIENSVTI
#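 Hydroperoxide product was detected by ferrous iron/xylenol orange as the 573 to 405 nm absorbance ratio. Arachidonic acid at 40 uM (final) was turned over for 30 min at room temperature by 150 nM human 12hLO, pH 7.0 Hepes buffer, after 15 min compound preincubation.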
# IL1B secr inh: inflammasome signaling inhibition, IL-1 beta readout; activity change, % at 57.5 µM; THP-1 LPS/ATP IL-1B secretion, AlphaLISA, 16 h; hits give low values; AID 743279; hit rate 4.7% among 360,000; in the data active means activity change below about -50%; inconclusive means mostly about -30% to -49%
#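 Secreted IL-1B measured by AlphaLISA bead assay after 16 h compound exposure of THP-1 cells; compounds (final up to 57.5 uM) added 1 h before LPS (250 ng/mL) and ATP (1.25 mM) stimulation; lower signal means less secretion.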
# Starred values were filed as active, the others as inactive; u = inconclusive; x = not tested or not shown; [ ] = another dose, or the depositor's remark. The entries come from a sample that favours hits as a whole. Unless noted, the call rests on the fitted dose curve; in most records, active means well fitted curve in the direction sought with a large enough effect; inconclusive means small, poorly fitted or top-dose-only effect, or another doubt; inactive means no such curve, though single readings can be large; an effect the other way counts as inactive or inconclusive. Unless noted, on the % scale 0 is the no-effect control and ±100 the full control effect.
SMILES,TDP1 cell CPT,HT1080 IDH1KD tx,DT40 TDP1 no CPT,HT1080-NT tox,12-LOX inh,IL1B secr inh
CC(C)CC(C(=O)NCCc1ccccc1)N1Cc2ccccc2C1=O (configuration not stated),u,x,20.6µM*,x,0.0%,x
Cc1nn2c(c1-c1ccccc1N1CCCC1)N(C(=O)C1CCOCC1)CCC2,x,x,x,x,384.7%[176 µM],x
Cc1ccc(NC(=O)Cn2nc(-c3ccc(Cl)cc3)c3ccccc3c2=O)cc1,u,x,u,x,-16.3%,x
Cc1ccc(OCC(O)Cn2c(=N)n(CCN3CCCCC3)c3ccccc32)cc1 (configuration not stated),5.17µM*,u,23.1µM*,16.4µM*,-8.1%,-50.0*
Cc1ccccc1NC(=O)CSc1nc2ccc(NC(=O)c3cccs3)cc2s1,u,x,20.6µM*,x,-11.6%,x
Cc1ccc(Cn2ccsc2=NC(=O)COC(=O)C(C)C)cc1,14.6µM*,u,8.2µM*,-27.3%,-9.5%,-10.2
COc1ccc2oc(C(=O)Nc3nc4ccccc4[nH]3)c(C)c2c1,20.6µM*,-2.7%,10.3µM*,-0.9%,-11.4%,-21.2
Cc1c(CC(=O)NCCc2ccc(F)cc2)c(=O)oc2cc(O)ccc12,x,x,x,x,0.5%,x
O=C1COCC2(CN(c3ccccc3)C2)CN1c1ccc(OC(F)(F)F)cc1,x,x,x,x,-1.5%[176 µM],x
CCOc1ccc(NC(=O)CC2CCOCC2)cc1,x,x,x,x,27.8%,x
N#CC1=C(N)OC2=C(CCc3ccccc32)C1c1ccccc1 (configuration not stated),0.82µM*,0.581µM*,0.92µM*,0.92µM*,-26.0%,13.0
COc1cc(OC)cc(C(=O)N[C@H](C(=O)OCC(=O)Nc2ccc3c(c2)OCO3)C(C)C)c1,-29.1%,-0.8%,-28.7%,-8.2%,u,61.6
COc1ccc(OCC(O)CN2CCCCC2)cc1 (configuration not stated),-0.7%,14.9%,3.9%,9.4%,2.2%,13.6
COC(=O)c1c(C)nn(-c2ccc(OC(F)(F)F)cc2)c1-c1snnc1C,u,-3.2%,16.4µM*,-5.7%,-4.3%,-3.0
COc1cccc(C2c3c(C)nn(-c4ccc([N+](=O)[O-])cc4)c3N=C3C(=O)Nc4ccccc4N32)c1 (configuration not stated),13µM*,-7.5%,5.8µM*,-1.5%,-29.1%,6.8
COc1ccc(N=C2SC(CC(=O)Nc3cccc(Cl)c3)C(=O)N2Cc2ccco2)cc1 (configuration not stated),u,16.4µM*,u,u,-5.3%,u
COC(=O)C(C)N(C(=O)c1ccc(Cl)cc1)c1c(C)cccc1C (configuration not stated),14.6µM*,-1.1%,u,5.7%,8.8%,4.7
Clc1cccc(CNc2nnnn2-c2ccccc2)c1,u,-14.1%,16.4µM*,-5.2%,0.0%,41.0
COc1ccc(C(=O)OCC(=O)NC23CC4CC(CC(C4)C2)C3)c(O)c1,23.1µM*,-13.7%,u,0.3%,-29.2%,13.1
CCNC(=O)N1CCC[C@@H](O)[C@H](NC(=O)c2ccc(OCCN3CCCC3)cc2)C1,x,x,x,x,8.5%[176 µM],x
COc1ccc(-c2cc(N3CCCN(C(=O)Cc4ccc(Cl)cc4)CC3)n[nH]2)cc1,x,x,x,x,-27.2%,x
O=C(NNc1ncc(C(F)(F)F)cc1Cl)c1c(Cl)cccc1Cl,4.11µM*,7.31µM*,4.11µM*,u,-18.5%,19.4
O=S(=O)(c1ccc(OC(F)(F)F)cc1)N1CCC(O)(c2cccc(C(F)(F)F)c2)CC1,u,-0.2%,u,-24.3%,29.7%,12.4
Cc1cccc(CNc2ncnc3ccc(-c4cccnc4)cc23)c1,11.6µM*,x,18.4µM*,x,u,x
